Results reported in PubChem BioAssay (NCI).
Compounds without any hit were thinned out: in the full panel of roughly 83,000, 20% have a hit.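 Testing used 96-well plates and a 48-hour single-concentration exposure. Example: -40 means 40% of the starting cells died.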 Unmarked numbers belong to inactive results. Activity calls are given as the source filed them. How the source made its calls: active means growth percent below 10; inactive means the rest.

Legend:
Assay in all cases: NCI-60 one-dose screen, 48 h (100 = growth as untreated, 0 = no growth, -100 = all killed)
[1] = tested on: RPMI-8226 leukemia; details: 10 µM unless noted
[2] = tested on: OVCAR-8 ovarian; details: 10 µM unless noted
[3] = tested on: OVCAR-5 ovarian; details: 10 µM unless noted
[4] = tested on: OVCAR-4 ovarian; details: 10 µM unless noted
[5] = tested on: SK-OV-3 ovarian; details: 10 µM unless noted
[6] = tested on: IGROV1 ovarian; details: 10 µM unless noted
[7] = tested on: OVCAR-3 ovarian; details: 10 µM unless noted
[8] = tested on: HS 578T breast; details: 10 µM
[9] = tested on: NCI/ADR-RES ovarian; details: 10 µM unless noted
[10] = tested on: T-47D breast; details: 10 µM unless noted
[11] = tested on: BT-549 breast; details: 10 µM unless noted
[12] = tested on: MDA-MB-435 melanoma; details: 10 µM unless noted
[13] = tested on: SW-620 colon; details: 10 µM unless noted
[14] = tested on: MCF7 breast; details: 10 µM unless noted
[15] = tested on: HCT-116 colon; details: 10 µM unless noted
[16] = tested on: HCC-2998 colon; details: 10 µM unless noted
[17] = tested on: KM12 colon; details: 10 µM unless noted
[18] = tested on: SR leukemia; details: 10 µM unless noted

Row | Compound | growth [1] | growth [2] | growth [3] | growth [4] | growth [5] | growth [6] | growth [7] | growth [8] | growth [9] | growth [10] | growth [11] | growth [12] | growth [13] | growth [14] | growth [15] | growth [16] | growth [17] | growth [18]
1 | COc1ccc(/C=C/C(=O)c2ccc(NC(=O)CSc3nnc(-c4ccc(OC)cc4)n3-c3ccccc3)cc2)cc1 | 77.5% | 92.2% | 108% | 100% | 100% | 111% | 103% | 91.2% | 102% | 92.9% | 99.7% | 98.3% | 102% | 77.1% | 4.27% (active) | 104% | 102% | 
2 | CC(C)(C)NC(=O)C(OC(=O)C1CCc2cc(F)ccc2O1)c1ccccc1Cl (stereo unspecified) |  | 98.3% | 96.6% | 94.9% | 102% | 92.8% |  |  | 95.5% | 86.8% | 107% | 106% | 99.7% | 97.8% | 93.9% | 102% |  | 98.4%
3 | COC(=O)c1cc(Cl)cc([N+](=O)[O-])c1O |  | 105% | 93.7% | 122% | 116% |  | 114% | 107% | 114% | 101% | 108% | 99.3% | 102% | 113% | 101% | 104% | 109% | 63.5%
4 | C=CCn1c(SCC(=O)Nc2ccc(C(=O)/C=C/c3ccccc3)cc2)nnc1-c1ccc(OC)c(OC)c1 | 2.52% (active) | 78.5% | 108% | 72.5% | 93.4% | 81.6% | 78.1% | 96.4% | 80.1% | 50.6% | 59.5% | 69.3% | 100% | 16.5% | -91.7% (active) | 85.3% | 57.3% | 
5 | CC1=NC(c2ccc(Cl)cc2)C2=C(N1)/C(=C/c1ccc(Cl)cc1)CCC2 (stereo unspecified) | -1.96% (active) | 79% | 114% | 83.6% | 109% | 98.8% | 104% | 97.9% | 98% | 82.5% | 66% | 22.4% | 82.1% | 31.3% | -39.9% (active) | 41.5% | 38% | 
6 | O=C(Nc1ccc(OS(=O)(=O)c2ccc(F)cc2)cc1)C12CC3CC(CC(C3)C1)C2 |  |  | 100% | 54.4% | 74.9% | 90.2% | 78.2% | 75.8% | 60.2% | 31.3% | 71.9% | 82.9% | 39.4% | 34% | 33.7% | 40.6% | 37.3% | 36.3%
7 | CCOC(=O)c1c(NC(=O)c2ccccc2)sc2c(O)c(CN(CC)CC)ccc12 |  | 2.1% (active) | 48.6% | 42.8% | -14.8% (active) | 22.4% | -61.6% (active) | 26.9% |  | 44.9% | 0.881% (active) | -55.4% (active) | 19.6% | 8.33% (active) | 7.59% (active) | 11.6% | 2.35% (active) | 9.72% (active)
8 | O=C(/C=C/c1cc([N+](=O)[O-])ccc1Cl)c1ccccc1 | 20.9% | 96.3% | 96.1% | 97.2% | 95.4% | 70.5% | 102% | 98.6% | 93.6% |  |  | 86% | 6.41% (active) | 20.6% | -100% (active) | 103% | 5.35% (active) | 
9 | O=C(Nc1cnc(C(F)(F)F)cn1)c1cc(Cl)ccc1O | -21.7% (active) | 4.89% (active) | 28.3% | 14% | -5.59% (active) | 23.8% | 15.6% |  | 8.26% (active) | -13.2% (active) | -21.3% (active) | 5.89% (active) | 10.9% | 6.48% (active) | 1.13% (active) | 14.6% | 3.91% (active) | 
10 | COc1ccc(-c2nnc(SCC(=O)Nc3ccc(C(=O)/C=C/c4ccc(Cl)cc4)cc3)n2-c2ccccc2)cc1 | 83.8% | 100% | 107% | 92.4% | 99.5% | 93.5% | 97.8% | 96.9% | 102% | 88% | 84.6% | 105% | 101% | 95.3% | 76% |  | 98.2% | 
11 | CC1(C)C2CCC(O)(C(=O)O)C1C2 (stereo unspecified) | 114% | 112% | 112% | 99.2% | 103% | 95.8% | 118% | 115% | 116% | 96.1% | 104% | 99.1% | 115% | 95.7% | 117% | 118% | 118% | 
12 | O=C(NO)c1ccc(NCc2csc3ccccc23)cc1 | 35.7% | 42% | 73.4% | 67.8% | 81.8% | 55.6% | 66.8% | 70.5% | 6.83% (active) | 41.5% | 77.6% | 82.4% | 61.5% | 83% | 34.4% | 73.5% | 66.9% | 
13 | COc1cc2c(cc1I)-c1c(cc(OC)c(OC)c1OC)CC[C@@H]2NC(C)=O | 35.5% | 24.6% | 36% | 40.8% | 10.3% | 9.96% (active) | 17.3% | -21.4% (active) | -19.2% (active) | 55.3% | 47.7% | -8.3% (active) | 10.3% | 11.3% | 6.59% (active) |  | 7.62% (active) | 
14 | CCCCCCCCCCCCCC(=S)NCCCC[C@H](NC(=O)OCc1ccccc1)C(=O)Nc1ccccc1 | 32% | 40.3% | 89.5% | 54.6% | 78.2% | 54% | 22.1% | 61.1% | 34.8% |  | 107% | 51.4% | 32.7% | 42.4% | 25% |  | 25.9% | 
15 | C=CCn1c(SCC(=O)Nc2ccc(/C(C)=N\O)cc2)nnc1-c1cc(-c2ccc(Cl)cc2)nc2ccccc12 | 9% (active) | 24% | 56.7% | 35% | 52.6% | -13.8% (active) | 31.1% | 67.1% | 2.18% (active) | 7.73% (active) | 33.5% | 30.8% | 41.1% |  | 19.5% | 21% | 16.5% | 
16 | O=C(Nc1cccc(Cl)c1)Nc1cc(C(F)(F)F)ccc1Cl | -14% (active) | 15.2% | 44.2% | 11.6% | 9.3% (active) | 14.3% | 18.9% | 55.9% | 2.25% (active) | 5.15% (active) | 25.8% | 8.14% (active) | -16.1% (active) | 16.1% | -13.3% (active) | 13.2% | -45.1% (active) | 
17 | Oc1ccc(CCCCCCc2ccc(O)cc2)cc1 | 64.7% | 44.1% | 86.1% | 50% | 71.5% | 60.4% | 83.1% | 103% | 33.3% | 65% | 50.3% | 71.4% | 58.1% | 35.9% | 66.8% | 92.3% | 59% | 
18 | O=C1C2=C(C(=O)c3c(O)ccc(O)c31)N(c1ccc(N3CCOCC3)nc1)Cc1ccccc1O2 | -20.6% (active) | -10.6% (active) | -45.2% (active) | -97.8% (active) | 15.2% | -70.5% (active) | -97.3% (active) | 27.5% | 5.43% (active) | -41% (active) | -78.5% (active) | -28.6% (active) | -54.3% (active) | -34.2% (active) |  | -66.3% (active) | -34.9% (active) | 
